Tb PFK block: T. brucei PFK enzyme inhibition; 330,000 tested, 0.17% active; T. brucei PFK, ADP-Glo luminescence; AID 485367; Potency, µM (titrated, usually from 57.5 µM), for inactives: at the highest dose activity, negative = inhibition, most hits filed as inhibitors; O15648;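 note: 0% = uninhibited 1x PFK enzyme wells and -100% = no-enzyme wells; nearly all actives have a fitted effect of over 60% in size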
Target sequence (O15648 whole entry, looked up): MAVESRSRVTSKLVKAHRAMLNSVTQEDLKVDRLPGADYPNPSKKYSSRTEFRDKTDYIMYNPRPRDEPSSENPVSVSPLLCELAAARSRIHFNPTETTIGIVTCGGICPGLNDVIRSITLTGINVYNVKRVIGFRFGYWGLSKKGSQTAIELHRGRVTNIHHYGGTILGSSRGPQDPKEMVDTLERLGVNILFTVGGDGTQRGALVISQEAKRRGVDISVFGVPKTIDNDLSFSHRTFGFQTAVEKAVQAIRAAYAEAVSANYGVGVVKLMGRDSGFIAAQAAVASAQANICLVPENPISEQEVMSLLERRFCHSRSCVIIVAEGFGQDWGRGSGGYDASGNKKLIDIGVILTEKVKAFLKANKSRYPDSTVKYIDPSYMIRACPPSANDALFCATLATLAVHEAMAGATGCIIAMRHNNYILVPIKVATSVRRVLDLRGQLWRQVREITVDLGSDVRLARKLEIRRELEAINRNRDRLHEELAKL
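In TEA buffer at pH 8.0 with 5 mM MgCl2, enzyme (1.25 nM) converted F6P (0.5 mM) and ATP (0.1 mM) for 45 min at room temperature. ADP product was read by luciferase luminescence.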
VDR inh: blocks the human vitamin D receptor; VDR-SRC2-3 peptide fluorescence polarization, 2 h; 400,000 tested, 0.93% active; Potency, µM, for inactives: max response, negative = inhibition, actives largely listed as inhibitors; AID 504847
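Reagent solutions, kept cold and dark, are dispensed first; compounds are then pinned in at 23 nl, plates briefly spun, and incubated 2 h at ambient temperature. Inhibition of VDR–SRC2-3 peptide binding is read by fluorescence polarization.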
Tb PGK inh: inhibitors of T. brucei phosphoglycerate kinase. P07378. PGK/GAPDH coupled, Kinase-Glo luminescence, 60 min. Potency, µM (doses to about 57.5 µM), for the others: at the highest dose activity change, negative = inhibition, actives largely listed as inhibitors. 380,000 tested, 0.043% active. AID 602233; note: nearly all actives have a fitted effect of over 60% in size
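Recombinant glycosomal PGK reaction used 1,3-bisphosphoglycerate generated in-well by GAPDH (100nM final) in 100mM TEA pH 7.6, 5mM MgCl2, 0.01% Tween-20. After 60 minutes at room temperature, ATP was read by Kinase-Glo Plus luminescence end-point.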
Pin1 inhibitor: human Pin1 inhibition; Q13526; 390,000 tested, 0.009% active; Potency, µM (titrated, usually from 115 µM), for inactives: top-dose activity, negative = inhibition, actives largely listed as inhibitors; Pin1 FP peptide displacement, HiFluor488, 10 min; AID 504891; active = well fitted inhibition curve with a large enough effect in the polarisation, with a control signal flat, not every such curve was filed as active; inconclusive = small, poorly fitted or top-dose-only effect, or effect the other way, or a change in a side signal; inactive = no such curve, though single readings can be large or run the other way; the % refers to the polarisation
Target sequence (Q13526 whole entry, looked up): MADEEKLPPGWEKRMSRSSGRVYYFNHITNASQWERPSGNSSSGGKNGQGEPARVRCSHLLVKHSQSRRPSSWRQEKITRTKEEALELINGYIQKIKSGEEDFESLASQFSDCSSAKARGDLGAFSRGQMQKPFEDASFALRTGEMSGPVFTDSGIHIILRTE
GLS inh: blocks human kidney-isoform glutaminase activity; Potency, µM (titrated, usually from 45.5 µM), without a hit: at the top dose activity change, negative = inhibition, actives largely listed as inhibitors; 410,000 tested, 0.21% active; GLS enzymatic activity, qHTS titration; O94925
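hKGA in 45 mM KH2PO4 (pH 8.2), 0.02% Tween-20 with compound, then 1mM L-Glutamine (stock as added) plus glutamate oxidase/HRP/Amplex red coupling mix. Fluorescence read initially and after 30 min at RT; signal change reflects glutamate formation.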
An asterisk follows results filed as active; i = inactive; ? = inconclusive; . = no result given; ! = repeats disagree; [ ] = another dose, or the depositor's remark. An excerpt weighted towards active compounds, which were near 1.1% of everything screened. Unless noted, calls come from the whole dose curve; as a rule, active = well fitted curve in the direction sought with a large enough effect; inconclusive = small, poorly fitted or top-dose-only effect, or another doubt; inactive = no such curve, though single readings can be large; an effect the other way counts as inactive or inconclusive. Unless noted, % is set by controls: 0 for no effect and ±100 for the full control effect; potency is the fitted concentration of half-maximal effect.

SMILES	Tb PFK block	VDR inh	Tb PGK inh	Pin1 inhibitor	GLS inh
O=C(Cc1ccccc1)N1CCN(Cc2ccc(F)cc2)CC1	-3.9%	-3.7%	-5.8%	-1.8%	1.4%
O=C1NC(=O)N(c2ccc(Cl)cc2)C(=O)/C1=C/c1coc2ccc(O)cc2c1=O	-11.6%	?	-3.9%	39.9%	5.6%
Cc1cc(/C=C2\C(=O)NC(=O)N(c3ccc(Br)cc3)C2=O)c(C)n1-c1cc(C(=O)O)cc(C(=O)O)c1	-20.5%	?	14.1µM*	?	10µM*
Cc1cc(C)cc(N2C(=O)NC(=O)/C(=C\c3cccn3-c3ccccc3)C2=O)c1	?	-7.8%	-8.0%	-1.0%	4.6%
S=C=NCc1ccccc1	.	39.8µM*	.	.	.
O=c1[nH]cc(N(CCCl)CCCl)c(=O)[nH]1	.	17.8µM*	.	.	10.5%
O=C(O)c1ccccc1-c1c2cc(Br)c(=O)cc-2oc2[c]([Hg])c(O)c(Br)cc12	.	2.24µM*	.	.	-20.2%[20 µM]
O=C1CN=C(c2ccccc2)c2cc(Cl)ccc2N1CC1CC1	.	-23.7%	.	.	1.4%
Cc1ccc(N2C(=O)NC(=O)/C(=C/c3cnc(-c4ccccc4)nc3)C2=O)cc1C	0.2%	31.6µM*	3.4%	?	-10.1%
CCCCC/C=C\C/C=C\C/C=C\CCCCC(=O)NCCO	.	1.3%	.	.	.
CCOP(=S)(OCC)Oc1cc(C)oc(=O)c1Cl	-19.2%	28.2µM*	6.4%	4.9%	-16.0%
Cc1ccc(-n2c(O)c(/C=N/c3ncc(Br)cc3Br)c(=O)[nH]c2=O)cc1	1.7%	1.7%	-6.5%	25.3%	0.0%
Cc1ccc2nc(C)n(-c3ccc(F)cc3)c(=O)c2c1	3.8%	-17.4%	7.5%	-0.2%	3.9%
CCOC(=O)c1cccc(C2=C(CNC(=O)c3ccc([N+](=O)[O-])cc3)[C@H]3CC[C@@H](C2)N3Cc2ccccc2)c1	.	.	6.6%	.	-0.5%
CC(C)=CCCC(C)C1CC[C@@]2(C)C3=C(CC[C@@]12C)C1(C)CCC(O)C(C)(C)C1CC3 (stereo not given in full)	.	35.5µM*	.	.	.
CN1C[C@@H](C(=O)N[C@@]2(C)O[C@]3(O)C4CCCN4C(=O)[C@@H](Cc4ccccc4)N3C2=O)C=C2c3cccc4[nH]cc(c34)C[C@@H]21 (stereo not given in full)	.	14.1µM*	.	.	.
O=C1NC(=O)C(=Cc2ccc(N3CCN(C(=O)c4ccccc4)CC3)c([N+](=O)[O-])c2)C(=O)N1	2.9%	50.1µM*	-4.1%	1.3%	0.0%
Oc1ccc2c(c1)[C@@]13CCCCC1[C@@H](C2)N(CC1CCC1)CC3 (stereo not given in full)	.	-2.1%	.	.	.
CC(=O)OC1CC[C@@]2(C)C3CC(=O)[C@]4(C)C(C(C)=O)=CCC4C3CC[C@H]2C1 (stereo not given in full)	.	2µM*	.	.	.
COCCCNP1(=O)OCC(C)([N+](=O)[O-])CO1 (stereo not given)	.	-0.7%	-4.0%	-1.2%	-1.9%
Cc1nn(C2CCOC(C)(C)C2)c2c1C(c1ccc(OC(C)C)cc1)SCC(=O)N2 (stereo not given)	2.3%	79.4µM*	-9.6%	9.2%	-9.8%
CN1C(CC(=O)c2ccccc2)CCCC1CC(O)c1ccccc1 (stereo not given)	2.0%	89.1µM*!	-2.6%	0.0%	4.2%
Cc1ccc(/C=C2\C(=O)NC(=S)N(c3ccc(F)cc3)C2=O)s1	5.9%	35.5µM*	-9.6%	?	0.0%
O=C(c1ccc2c(c1)N(Cc1c(F)cccc1Cl)C(=O)c1ccccc1S2)N1CCC2(CC1)OCCO2	.	-13.7%	-7.8%	0.3%	-11.3%
Nc1cccc2c(O)cccc12	.	-3.5%	-8.6%	-2.7%	12.6µM*
SMILES	Tb PFK block	VDR inh	Tb PGK inh	Pin1 inhibitor	GLS inh
CCN(CC)C(=O)/C(Cl)=C(\C)OP(=O)(OC)OC	.	-1.8%	.	.	-7.9%
CC1(C)[C@@H](O)C[C@H]2[C@](C)(O)[C@@H]3CC[C@H]4[C@@H](O)[C@@]3(C[C@@H](O)[C@@]21O)C[C@@]4(C)O	.	-7.9%	.	.	.
CCOP(=S)(OCC)Oc1ccc(Cl)cc1Cl	.	50.1µM*	.	.	.
C=CCN1C(=O)NC(=O)/C(=C/c2cnc(SC)nc2)C1=O	1.9%	28.2µM*	-7.5%	3.5%	-10.0%
CCC1OC2(C)C(O)C(/C=C/C=C/C=C/c3oc(=O)cc(OC)c3C)OC1(C)C2OC(C)=O (stereo not given)	.	0.5%	.	.	.
Oc1cc2c(cc1O)[C@H]1c3ccccc3CN[C@@H]1CC2	2.39µM*	.	.	.	.
COC1C(C)OC(OC2CC(C)(O)Cc3cc4c(c(O)c32)C(=O)c2c(O)cc3c(c2C4=O)OC2OC3(C)C(O)C(N(C)C)C2O)C(OC)C1(C)OC (stereo not given)	.	3.3%	-11.1%	?	8.3%
CCCCC/C=C\C[C@@H](/C=C/C=C\C/C=C\CCCC(=O)O)OO	.	-13.9%	.	.	.
CC1=C(O)C(=O)C=C2C1=CC=C1[C@]2(C)CC[C@@]2(C)C3C[C@](C)(C(=O)O)CC[C@@]3(C)CC[C@@]12C (stereo not given in full)	.	3.55µM*	.	.	.
Cc1ccc(N2C(=O)NC(=O)/C(=C\c3cc(C)n(-c4sc5c(c4C#N)CCCC5)c3C)C2=O)cc1	-13.7%	44.7µM*	-7.6%	?	?
O=C(c1csnn1)N1CCC2(CC1)CN(Cc1ccncc1)C2	.	1.8%	.	.	.
CN(C)c1ccc(/C=C2\C(=O)NC(=O)N(CCc3ccc(F)cc3)C2=O)cc1	-5.4%	39.8µM*	1.5%	50.5%	8.8%
NCCc1ccc(S(N)(=O)=O)cc1	-2.0%	-1.3%	i	-1.0%	5.5%
COc1ccc(-c2ccc3c(c2)CN(C(=O)CCc2ccccc2)Cc2cnnn2-3)cc1	.	.	.	.	1.3%
Cc1cc(Cc2c(O)[nH]c(=S)[nH]c2=O)ccc1OC(C)C	2.7%	79.4µM*	4.1%	-9.2%	-0.1%
COc1ccc(/C=C2/C(=O)NC(=O)N(c3ccccc3)C2=O)cc1CN1C(=O)c2ccccc2C1=O	1.0%	79.4µM*	2.5%	15.3%	-5.0%
COP(=O)(OC)[C@@H](O)C(Cl)(Cl)Cl	.	-1.5%	.	.	.
CN1C(=O)/C(=C/c2cccn2-c2ccc3ccccc3c2)C(=O)NC1=S	-10.3%	44.7µM*	-15.5%	.	1.1%
CC(NC(=O)N1CC1(C)C)c1ccccc1 (stereo not given)	.	5.7%	i	-1.0%	-7.0%
CC(C)c1c(CN(C)[C@@H](C)Cc2ccccc2)n(C)n(-c2ccccc2)c1=O	.	-1.6%	.	.	-0.4%[20 µM]
CCOC(=O)C1CCCN(c2ccc([N+](=O)[O-])c3nonc23)C1 (stereo not given)	-2.2%	-9.8%	2.9%	?	13.9%
O=c1c(O)c(-c2ccc(O)c(O)c2)oc2c(O)c(O)cc(O)c12	.	25.1µM*	.	.	.
